Assay outcomes as filed in PubChem BioAssay.
Vaccinia Venus: inhibitors of vaccinia virus (Venus reporter); Vaccinia virus Venus reporter expression, fluorescence; Potency, µM (top dose mostly 36.5 µM), without a hit: top-dose activity change, negative = inhibition, usual class: inhibitors; 0.46% of 330,000 active; calls by dose curve; tested in A549 cells; note: potency is the fitted concentration of half-maximal effect; nearly all actives have a fitted effect of over 30% in size
HCMV antiviral: blocks human cytomegalovirus replication | HFF cells, HCMV-luciferase reporter, 72 h; hits give low values | activity change, negative = inhibition, % at 57.5 µM | 4.5% of 410,000 active; in the data active = activity change below about -60%; inconclusive = no clear call, values can overlap the other calls; inactive = above about -39%
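Luciferase read-out from HCMV-luciferase-infected HFFs (MOI 1 PFU/cell) 72 h post infection at 37C; compounds added after 16 h cell attachment; activity normalized between buffer-only basal and Salinomycin (10uM) inhibitor controls.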
Vaccinia mCherry: vaccinia inhibition (mCherry reporter). 0.63% of 310,000 active. Vaccinia virus mCherry reporter infection, fluorescence. Potency, µM (titrated, usually from 36.5 µM), without a hit: at the top dose activity change, negative = inhibition, hits mostly inhibitors. AID 720579; calls by dose curve; tested in A549 cells; note: potency is the fitted concentration of half-maximal effect; nearly all actives have a fitted effect of over 35% in size
Tb PYK inh: blocks Trypanosoma brucei pyruvate kinase; Q57TT1; 0.12% of 410,000 active; Potency, µM (doses to about 76.8 µM), for inactives: top-dose activity, negative = inhibition, most hits filed as inhibitors; TbPYK enzyme, Kinase-Glo Plus ATP luminescence, 45 min; AID 624173; note: potency is the fitted concentration of half-maximal effect; nearly all actives have a fitted effect of over 50% in size
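Luminescent Kinase-Glo Plus end-point after 45 min room-temperature reaction of T. brucei pyruvate kinase started with 130 uM ADP (final). Buffer TEA 50 mM pH 7.2 with KCl, MgCl2, BSA, Tween-20; titration-based qHTS with fitted concentration-effect curves.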
LmPK inhibitor: inhibitors of Leishmania mexicana pyruvate kinase. AID 1721. purified LmPK, Kinase-Glo ATP luminescence, 1 h. 0.37% of 290,000 active. Potency, µM (top dose mostly 57.5 µM), for inactives: top-dose activity change, negative = inhibition, most hits filed as inhibitors. Q27686; note: potency is the fitted concentration of half-maximal effect
Target sequence (Q27686 whole entry, looked up): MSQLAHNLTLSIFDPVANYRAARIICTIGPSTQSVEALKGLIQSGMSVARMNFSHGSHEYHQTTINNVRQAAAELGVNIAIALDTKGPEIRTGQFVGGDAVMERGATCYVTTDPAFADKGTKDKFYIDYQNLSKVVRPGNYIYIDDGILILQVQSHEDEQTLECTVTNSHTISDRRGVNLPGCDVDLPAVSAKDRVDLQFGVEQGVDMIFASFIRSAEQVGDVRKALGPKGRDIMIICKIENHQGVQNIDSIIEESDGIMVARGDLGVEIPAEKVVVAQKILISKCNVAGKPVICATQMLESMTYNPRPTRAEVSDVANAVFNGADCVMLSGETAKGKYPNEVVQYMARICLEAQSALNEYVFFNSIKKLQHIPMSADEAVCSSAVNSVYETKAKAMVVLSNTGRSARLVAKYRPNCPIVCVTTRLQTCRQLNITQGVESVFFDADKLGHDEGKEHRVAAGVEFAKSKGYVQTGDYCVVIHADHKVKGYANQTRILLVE
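Kinase-Glo luminescence read after 1 h RT reaction of 0.1 nM LmPK with 0.5 mM PEP and 0.1 mM ADP. Activity scaled between uninhibited and enzyme-free controls.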
* hit, by the source's call; i = inactive; ? = inconclusive; · = not tested or not shown; [ ] = another dose, or the depositor's remark. In the library only some 5% were active in any assay of this set; here they are far more common. Unless noted, calls come from the whole dose curve; as a rule, active = well fitted curve in the direction sought with a large enough effect; inconclusive = small, poorly fitted or top-dose-only effect, or another doubt; inactive = no such curve, though single readings can be large; an effect the other way counts as inactive or inconclusive. % is set by controls: 0 for no effect and ±100 for the full control effect.

SMILES | Vaccinia Venus | HCMV antiviral | Vaccinia mCherry | Tb PYK inh | LmPK inhibitor
CCCc1ccc(C2Sc3ccccc3NC3=C2C(=O)c2ccccc23)cc1 (stereo not given) | -7% | -93* | -10% | 0% | ·
CC(C)NC(=O)c1ccc(-n2c(-c3ccccc3)cc3c2CCCC3)cc1 | -19% | -68* | -10% | -1% | ·
CCCn1c(Nc2nc3ccccc3n2C)nc2ccccc21 | · | -100* | · | -2% | 5%
Cc1cc(C)cc(NC(=O)Cc2c(C(=O)O)c(C)cn2C)c1 | -7% | 4 | -4% | -9% | ·
Cc1ccccc1C(=O)Nc1nc2c(s1)CC(C(C)(C)C)CC2 (stereo not given) | 0% | -66* | -16% | 1% | ·
O=C(Nc1ccncc1)C1CCN(S(=O)(=O)c2ccccc2)CC1 | 2% | -2 | -6% | 1% | ·
C(=N\Nc1nc2ccccc2[nH]1)/c1ccc2ncccc2c1 | 0.89µM* | -22 | 1.6µM* | -3% | -19%
C#CCOCCOCCOCCNc1nc(N2CCN(C(=O)CCCCCCCCCCNC(=O)[C@@H](CCSC)n3cc(CCO)nn3)CC2)nc(N2CCN(C(=O)CCCCCCCCCCNC(=O)[C@H](CO)n3cc(CCCCCN)nn3)CC2)n1 | ? | · | i | 1% | ·
COC(=O)c1ccccc1NC(=O)c1ccc(NS(C)(=O)=O)cc1 | -16% | 72 | · | 9% | -1%
CC(=O)Nc1cc2ccccc2oc1=O | -4% | -26 | -1% | 6% | 0%
COc1cccc(NC(=O)c2ccc(CN3CCN(c4ccccc4)CC3)cc2)c1 | · | -67* | · | · | 6%
CCNC(=O)C(=O)Nc1ccc([N+](=O)[O-])cc1 | -16% | 18 | -7% | 4% | -3%
CCCSc1ccc2nc(NC(=O)OC)[nH]c2c1 | ? | -20 | ? | 13% | -4%
O=C(O)/C=C/C(=O)c1ccc2c(c1)CCc1ccccc1-2 | ? | -61* | ? | 35µM* | ·
S=c1[nH]nc(-c2ccc3ccccc3n2)n1-c1ccc2c(c1)OCCO2 | -15% | 26 | -10% | 4.5µM* | 8.9µM*
COc1ccc2[nH]c(=O)c(CN(Cc3ccco3)C(c3nnnn3Cc3ccccc3)C(C)C)cc2c1 (stereo not given) | · | -98* | · | -11% | 10%
COc1cc2c(cc1OC)C(c1ccccc1)CC2=O (stereo not given) | · | 12 | · | 2% | 1%
C/C(=N\NC(=O)CNC(=O)C(c1ccccc1)c1ccccc1)c1ccccc1 | -5% | 44 | -8% | 5% | -4%
Cn1c(=O)c(/C=C/c2ccccc2)nc2ccccc21 | -16% | 230 | i | -5% | -8%
CCOc1cccc(CNCc2ccncc2)c1 | · | 25 | · | -9% | -13%
O=C(CS(=O)CC(=O)N(c1cccc(F)c1)C(C(=O)NC1CCCCC1)c1ccco1)Nc1ccc(F)cc1 (stereo not given) | ? | 12 | ? | 0% | -2%
CCn1c2ccc(/C(C)=N\O)cc2c2cc(/C(C)=N\O)ccc21 | -3% | 5 | 3% | 0% | 3%
CCN1C(=O)c2ccccc2S(=O)c2ccc(C(=O)NCc3ccc(Cl)cc3)cc21 (stereo not given) | -4%[7.34 µM] | -26 | 2%[7.34 µM] | ? | ·
CCOc1ccccc1NC(=S)NCCc1ccccc1 | -22% | ? | -11% | 3% | 1%
CN(C)CCCN(C(=O)c1ccc2ccccc2c1)c1nc2cc3c(cc2s1)OCO3 | ? | -62* | ? | -4% | 3%
SMILES | Vaccinia Venus | HCMV antiviral | Vaccinia mCherry | Tb PYK inh | LmPK inhibitor
COc1ccc(Nc2c(-c3ccsc3)nc3nc(C)cc(C)n23)cc1 | -10% | 8 | -8% | 5% | ·
Cc1ccc(NC(=O)CN(C)C(=S)NC2CC2)cc1 | -3% | -27 | 1% | -10% | 1%
Fc1cccc(F)c1/C=N/NC(=S)Nc1cccnc1 | 1% | ? | -6% | -3% | 2%
CCOc1ccc(-n2c(-c3ccc(Br)cc3)c[n+]3c2CCCCC3)cc1 | -5% | -99* | -18% | 3% | -4%[11.5 µM]
Cc1ccccc1OCC(O)Cn1c(=N)n(CCN2CCOCC2)c2ccccc21 (stereo not given) | ? | ? | 27% | 1% | 5%
O=S(=O)(NC1CCCCC1Sc1ncccn1)c1ccccc1 (stereo not given) | -14% | ? | -20% | -4% | 4%
COc1cc(CNCCN2CCOCC2)ccc1OCc1ccc(Cl)cc1Cl | ? | -85* | ? | -1% | 4%
